# In PubChem BioAssay AID1345085 (National Center for Advancing Translational Sciences (NCATS), 2018):
# Records with an inconclusive call do not appear. Calls of active or inactive are those of the source. The call rests on the fitted dose curve; in most records, active means well fitted cell-killing curve with a large enough effect; inconclusive means small, poorly fitted or top-dose-only effect, or effect the other way; inactive means no such curve, though single readings can be large or run the other way.
# Tested on: CASKI
# Assay: Confirmatory qHTS for gynecologic anti-cancer compounds from libraries of approved drugs and bioactive compounds; further: nearly all actives have a fitted effect of over 55% in size
# Conditions: gynecologic cancer cell panel viability, ATPlite luminescence, 48 h; series mostly up to 57.6 µM; activity change, negative = viability loss: at the top concentration
# Outline: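 Viability is measured as ATP-dependent luciferase light using ATPlite, read 15 min after reagent addition at room temperature. Compounds, in DMSO, span 57.5 uM down to 0.977 nM over 11 threefold steps for 48 h.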
# On the % scale 0 is the no-effect control and ±100 the full control effect; potency means the concentration at half of the fitted maximal effect.
Compound,Potency,"activity change, negative = viability loss"
O=C(CCCCCCNC(=O)c1cnc(N(c2ccccc2)c2ccccc2)nc1)NO,21.7 µM (active),
CCCCc1oc2ccccc2c1C(=O)c1cc(I)c(OCCN(CC)CC)c(I)c1,79.4 µM (active),
COc1ccc(OC)c(-c2nnc3ccc(-c4ccc(OC)c(O[C@@H]5CCOC5)c4)nn23)c1,,-14.3% (inactive)
COc1ccccc1N1CCN(CC(O)COc2cccc3ccccc23)CC1 (centres undefined),,-4.81% (inactive)
CCN1CCN(Cc2ccc(-c3cc4c(NC(C)c5ccccc5)ncnc4[nH]3)cc2)CC1 (centres undefined),19.3 µM (active),
Nc1nc(Cl)nc2c1ncn2C1OC(CO)C(O)C1F (centres undefined),1.22 µM (active),
NC(=O)c1cccc2cn(-c3ccc([C@@H]4CCCNC4)cc3)nc12,,1.6% (inactive)
Cn1cnc([N+](=O)[O-])c1Sc1ncnc2nc[nH]c12,6.85 µM (active),
Cc1ccc(C(=O)Nc2ccc(CN3CCN(C)CC3)c(C(F)(F)F)c2)cc1C#Cc1cnc2cccnn12,21.7 µM (active),
Cc1cc(C(C)Nc2ccccc2C(=O)O)c2nc(N3CCOCC3)cc(=O)n2c1 (centres undefined),6.85 µM (active),
NCCOc1cc(C(=O)Nc2cc(OCCN)c3ccccc3n2)nc(C(=O)Nc2cc(OCCN)c3ccccc3n2)c1,30.6 µM (active),
COc1ccc2c(c1)c(CC(=O)O)c(C)n2C(=O)c1ccc(Cl)cc1,,-4.55% (inactive)
COCCOc1ccc2c(c1)ncn2-c1ccc2cccc(N3CCC(N)CC3)c2n1,27.3 µM (active),
CN1CCN(c2ccc(OC(F)(F)F)c(Nc3ncc4c(n3)-c3c(c(C(N)=O)nn3CCO)CC4)c2)CC1,,-21.7% (inactive)
CCc1nc(C(N)=O)c(Nc2ccc(N3CCC(N4CCN(C)CC4)CC3)c(OC)c2)nc1NC1CCOCC1,11.9 µM (active),
CC(C)(C)C(=O)OCOP(=O)(COCCn1cnc2c(N)ncnc21)OCOC(=O)C(C)(C)C,,-18% (inactive)
CN(NC(=O)CC(=O)NN(C)C(=S)c1ccccc1)C(=S)c1ccccc1,,8.76% (inactive)
COc1cc(Nc2ncc(F)c(Nc3ccc4c(n3)N(COP(=O)(O)O)C(=O)C(C)(C)O4)n2)cc(OC)c1OC,5.44 µM (active),
COc1cccc2c1C(=O)c1c(O)c3c(c(O)c1C2=O)C[C@@](O)(C(=O)CO)C[C@@H]3O[C@H]1C[C@H](N)[C@H](O)[C@H](C)O1,8.63 µM (active),
